An excerpt weighted towards active compounds, which were near 19% of everything screened.
IL1B secr inh: blocks inflammasome-driven IL-1 beta release; 4.7% of 360,000 active; activity change, % at 57.5 µM; AID 743279; THP-1 LPS/ATP IL-1B secretion, AlphaLISA, 16 h; active compounds read low; in the data active = activity change below about -50%; inconclusive = mostly about -30% to -49%
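THP-1 cells pretreated 1 hr with compounds (up to 57.5 uM final), then stimulated with LPS (250 ng/mL final) plus ATP (1.25 mM final); secreted IL-1B measured by AlphaLISA after 16 hr, decreased signal indicating inhibition.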
HT1080 IDH1KD tx: kills HT-1080 cells with IDH1 knockdown; HT-1080 IDH1 knockdown viability, ATP luminescence, 48 h; Potency, µM (doses to about 46.1 µM), inactives show top-dose activity, negative = toxicity, hits mostly cytotoxic; 2% of 360,000 active; AID 686971;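 also: potency is read from the fitted curve at half-maximal effect; 0% = DMSO wells and -100% = cell-free medium wells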
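Knockdown cells (IDH1KD HT-1080) received compounds 2 h after plating at 750 cells/well and were kept 48 h at 37 °C in 5% FBS RPMI. A CellTiter-Glo luminescence read gave % activity for curve fitting.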
DT40 TDP1 no CPT: qHTS for Inhibitors of human tyrosyl-DNA phosphodiesterase 1 (TDP1): qHTS in cells in absence of CPT | DT40 Tdp1-/- hTDP1 cells, no CPT, ATP luminescence, 48 h | Potency, µM (series often up to 46.2 µM), without a hit: at the top dose activity change, negative = growth inhibition, most hits filed as inhibitors | 15% of 420,000 active | AID 686978, 2013; also: potency is read from the fitted curve at half-maximal effect; nearly all actives have a fitted effect of over 55% in size
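Camptothecin absent (DMSO only). Human TDP1-complemented DT40 knockout cells, 400 cells/well, 37 °C for minimum 48 hr; ATP measured via CellTiter-Glo, 30 min dark incubation, luminescence.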
ELG1 repair inh: blocks ELG1-dependent DNA repair in HEK293T cells; 2.3% of 330,000 active; HEK293T ELG1-luciferase reporter, luminescence, 16 h; DNA damage induced by 5-fluorouridine; AID 504467; Potency, µM (titrated, usually from 46.1 µM), for the others: at the highest dose activity change, negative = inhibition, actives largely listed as inhibitors; also: potency is read from the fitted curve at half-maximal effect; nearly all actives have a fitted effect of over 55% in size
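Quantitative HTS, concentration-response format. 2,000 cells/well co-treated with 5-fluorouridine and compound, 16 hr in 5% CO2 at 37 °C; ONE-Glo luminescence read after 30 min.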
DT40 TDP1 CPT: growth inhibition of DT40 Tdp1-/-;hTDP1 cells with camptothecin (screen for TDP1 inhibitors); AID 686979; chicken DT40 Tdp1-/-;hTDP1 cells + 20 nM CPT, ATP luminescence, 48 h; 12% of 420,000 active; Potency, µM (doses to about 46.2 µM), inactives show at the highest dose activity change, negative = growth inhibition, actives largely listed as inhibitors; also: potency is read from the fitted curve at half-maximal effect; nearly all actives have a fitted effect of over 55% in size
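Cell growth measured by CellTiter-Glo luminescence after a minimum 48 h, 37 C compound exposure with 20 nM CPT in Tdp1-knockout DT40 cells stably expressing hTDP1, seeded 400/well; qHTS titration format.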
HT1080NT lethal: kills 2HG-producing HT-1080-NT fibrosarcoma cells | HT-1080-NT fibrosarcoma viability, CellTiter-Glo ATP luminescence, 48 h | Potency, µM (titrated, usually from 46.1 µM), for the others: top-dose activity, negative = less viability, actives largely listed as cytotoxic | 1.6% of 360,000 active | AID 686970;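 also: NT is the 2HG producing partner of a matched IDH1 knockdown line; potency is read from the fitted curve at half-maximal effect; 0% = DMSO-treated cells and -100% = media-only wells without cells; nearly all actives have a fitted effect of over 55% in size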
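Luminescent CellTiter-Glo readout after 48 hours of compound exposure at 37 degrees C defined viability of HT-1080-NT cells. Activity was normalized to DMSO wells and cell-free media wells; concentration-response curves were fitted and assigned curve classes.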
Starred values were filed as active, the others as inactive; u = inconclusive; x = no result given. Unless noted, calls follow the shape of the dose curve; as a rule, active = well fitted curve in the direction sought with a large enough effect; inconclusive = small, poorly fitted or top-dose-only effect, or another doubt; inactive = no such curve, though single readings can be large; an effect the other way counts as inactive or inconclusive. Unless noted, % is scaled to controls: 0 for no effect and ±100 for the full control effect.

SMILES	IL1B secr inh	HT1080 IDH1KD tx	DT40 TDP1 no CPT	ELG1 repair inh	DT40 TDP1 CPT	HT1080NT lethal
CCOc1ccc(Br)cc1/C=N/NC(=O)c1ccncc1	40	-1%	u	0%	u	-1%
Cc1ccc(-n2c(=O)c3cccnc3n2CC(=O)Nc2ccc(C)cc2Cl)cc1	x	x	13µM*	x	u	x
Cc1cc(F)ccc1-c1cc(C(=O)NCC2CCCCC2)[nH]n1	u	-3%	u	x	21µM*	-8%
COc1ccc(CCNc2ccc(C(CC(N)=O)NC(=O)c3ccc(Br)cc3)cc2[N+](=O)[O-])cc1 (stereo not given)	-16	2%	16µM*	0%	23µM*	u
CCc1nnc(NC(=O)CCc2ccc(C)o2)s1	-11	u	-13%	14%	-23%	-3%
Cc1cccc(-n2c(SCc3ccc([N+](=O)[O-])cc3)nnc2-c2c[nH]c3ccccc23)c1	40	-14%	u	u	u	-18%
O=C(CSc1cccc[n+]1[O-])c1ccccc1Br	-29	u	5.2µM*	u	3.7µM*	u
CCOC(=O)c1c(CN2CCN(C)CC2)n(C)c2cc(Br)c(OC)cc12	-19	u	u	22%	u	u
CCN(c1ccccc1)c1nc(Cl)nc2c1cnn2C	-11	-1%	13µM*	x	u	-3%
COc1ccc(Cl)cc1C(=O)N(Cc1nc(-c2cccc(C)c2)no1)C(C)C	6	-6%	6.5µM*	u	6.5µM*	0%
CCCN(CCC)c1nc(-c2ccccn2)nc2ccccc12	-96*	9.2µM*	3.3µM*	u	1.3µM*	u
COc1ccc(-c2noc(Cn3c(=O)c4ccccc4n(CC(=O)Nc4cccc(OC)c4)c3=O)n2)cc1	x	x	21µM*	x	u	x
O=C(Nc1nccs1)c1ccc(COc2ccc(F)cc2)o1	-10	2%	-3%	-26%	-18%	1%
COCCCNC(=O)c1c(-c2ccccc2)noc1C	0	18%	-1%	17%	-3%	16%
Cc1cccc(C)c1NC(=O)c1cc(S(=O)(=O)N2CCC3(CC2)OCCO3)ccc1F	1	3%	-20%	x	-16%	0%
CC(C)c1ccc(/C=C/C(=O)n2nnc3ccccc32)cc1	-9	u	u	x	16µM*	u
COc1cccc2cc(C(=O)N3CCc4ccccc4C3)c(=O)oc12	18	8%	-23%	u	-9%	15%
COc1ccc(OCCCC(=O)Nc2cccc(SC)c2)cc1	0	1%	-19%	-2%	-3%	-2%
CCN1CCN(C(=O)c2cc3c(s2)-c2c(C)cccc2OC3)CC1	-13	-10%	u	u	u	-1%
COc1ccccc1C(=O)N1CCN(c2cccc(C(F)(F)F)c2)CC1	-2	9.2µM*	12µM*	u	10µM*	15µM*
CCOC(=O)C1=C[C@@H](CC)N(S(=O)(=O)c2ccccc2)[C@H]1c1ccccc1	1	0%	18µM*	x	u	-1%
CSc1ccc(CN2CCN(C(=O)CC(C)C)CC2)cc1	-8	-15%	-23%	u	9%	7%
O=C1c2ccccc2C(=O)N1CCc1c(-c2[nH]c3ccccc3c2CCN2C(=O)c3ccccc3C2=O)[nH]c2ccccc12	15	13%	18µM*	x	21µM*	8%
O=C(CN1CCN(c2ccc(O)cc2)CC1)Nc1cc(S(=O)(=O)N2CCCC2)ccc1Cl	-14	-6%	18µM*	23µM*	u	-2%
CC(=O)N1N=C(c2ccc(C)cc2)OC1c1cccnc1 (stereo not given)	-20	u	-23%	u	-2%	0%
SMILES	IL1B secr inh	HT1080 IDH1KD tx	DT40 TDP1 no CPT	ELG1 repair inh	DT40 TDP1 CPT	HT1080NT lethal
CCOc1ccc(C2CC(=O)Nc3cc4c(cc32)OCO4)cc1OC (stereo not given)	x	x	u	x	-23%	x
CN(C(=O)CSc1nc2ccc(NC(=O)c3ccc(F)cc3)cc2s1)c1ccccc1	x	x	15µM*	x	16µM*	x
[N-]=[N+]=NC[C@H](Cc1ccccc1)N1CC[C@@H](O)CCC1=O	42	15%	-4%	-3%	2%	14%
CCC1CCCCN1CCCNC(=O)c1ccc2c(c1)c(C)c(C)n2CC (stereo not given)	-12	u	u	12%	u	u
Cc1cc(-c2nnc3n2N=C(c2ccc(-c4ccccc4)cc2)CS3)n[nH]1	-62*	u	15µM*	u	23µM*	23µM*
COc1cccc(-c2nc(NC3CCNCC3)c3ccccc3n2)c1	x	x	21µM*	x	u	x
CCOc1ccc(OCc2ccc(C(=O)Nc3cccnc3)o2)cc1	0	-12%	u	-2%	u	-7%
CN(CC(=O)NCCc1ccc(F)cc1)Cc1ccc(Br)cc1	-59*	-11%	u	-1%	-6%	-15%
CC(C)C1C(=O)N(Cc2cn(CCC3OCCO3)nn2)CCS(=O)(=O)N1Cc1ccc(-c2ccc(F)cc2Cl)cc1 (stereo not given)	-25	u	21µM*	x	u	u
CCOC(=O)C(NC(=O)c1cccc(Cl)c1)(OCc1ccc(F)cc1)C(F)(F)F (stereo not given)	-100*	u	u	u	u	u
Cc1cc(C)c(S(=O)(=O)Cc2ccccc2)c(Cl)n1	10	22%	-19%	6%	-8%	20%
COc1cc(C2C=C(C(=O)O)Nc3ncnn32)ccc1O (stereo not given)	x	x	-6%	x	-20%	x
CC(=O)Oc1ccc2c(c1)CCC1C2CC[C@]2(C)C(OC(C)=O)CCC12 (stereo not given in full)	x	x	0%	x	6%	x
Cc1ccc(-n2nc3c(=O)n(CC(=O)NC4CCCCCC4)nc(C)c3c2C)cc1	-5	17%	-1%	-4%	u	2%
CCOc1ccc(C(=O)C2CCN(C(=O)c3ccc([N+](=O)[O-])cc3)CC2)cc1	-3	-15%	21µM*	u	u	-16%
Cc1c(C(=O)N2CCN(c3cccc(Cl)c3)CC2)cccc1[N+](=O)[O-]	-1	-14%	16µM*	u	16µM*	-10%
Nc1cc(=O)[nH]c(SCC(=O)Nc2ccc(Oc3ccccc3)cc2)n1	47	0%	u	-6%	-15%	0%
CCC1CCCCN1C(=O)CSc1nnc(-c2cccc(Cl)c2)o1 (stereo not given)	-21	-4%	23µM*	u	26µM*	1%

High-throughput results from PubChem.
